In PMC4336329 (PLoS ONE, 2015):
Screen size: about 310,000 compounds; about 14,000 (4.5%) showed an effect of 50% or more. Effects have a minus sign here. Many of the other results were omitted from the sample, so strong results are more common in it than they were.

These compounds were tested against human ether-à-go-go-related gene (hERG) potassium channel (human, UniProt Q12809) (assay: primary screen, population patch clamp on CHO cells stably expressing hERG; higher = less effect of the substance).
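Also: peak tail current of the secondary pulse compared with the same well before compound.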

human ether-à-go-go-related gene (hERG) potassium channel, sequence (Q12809 whole entry, looked up): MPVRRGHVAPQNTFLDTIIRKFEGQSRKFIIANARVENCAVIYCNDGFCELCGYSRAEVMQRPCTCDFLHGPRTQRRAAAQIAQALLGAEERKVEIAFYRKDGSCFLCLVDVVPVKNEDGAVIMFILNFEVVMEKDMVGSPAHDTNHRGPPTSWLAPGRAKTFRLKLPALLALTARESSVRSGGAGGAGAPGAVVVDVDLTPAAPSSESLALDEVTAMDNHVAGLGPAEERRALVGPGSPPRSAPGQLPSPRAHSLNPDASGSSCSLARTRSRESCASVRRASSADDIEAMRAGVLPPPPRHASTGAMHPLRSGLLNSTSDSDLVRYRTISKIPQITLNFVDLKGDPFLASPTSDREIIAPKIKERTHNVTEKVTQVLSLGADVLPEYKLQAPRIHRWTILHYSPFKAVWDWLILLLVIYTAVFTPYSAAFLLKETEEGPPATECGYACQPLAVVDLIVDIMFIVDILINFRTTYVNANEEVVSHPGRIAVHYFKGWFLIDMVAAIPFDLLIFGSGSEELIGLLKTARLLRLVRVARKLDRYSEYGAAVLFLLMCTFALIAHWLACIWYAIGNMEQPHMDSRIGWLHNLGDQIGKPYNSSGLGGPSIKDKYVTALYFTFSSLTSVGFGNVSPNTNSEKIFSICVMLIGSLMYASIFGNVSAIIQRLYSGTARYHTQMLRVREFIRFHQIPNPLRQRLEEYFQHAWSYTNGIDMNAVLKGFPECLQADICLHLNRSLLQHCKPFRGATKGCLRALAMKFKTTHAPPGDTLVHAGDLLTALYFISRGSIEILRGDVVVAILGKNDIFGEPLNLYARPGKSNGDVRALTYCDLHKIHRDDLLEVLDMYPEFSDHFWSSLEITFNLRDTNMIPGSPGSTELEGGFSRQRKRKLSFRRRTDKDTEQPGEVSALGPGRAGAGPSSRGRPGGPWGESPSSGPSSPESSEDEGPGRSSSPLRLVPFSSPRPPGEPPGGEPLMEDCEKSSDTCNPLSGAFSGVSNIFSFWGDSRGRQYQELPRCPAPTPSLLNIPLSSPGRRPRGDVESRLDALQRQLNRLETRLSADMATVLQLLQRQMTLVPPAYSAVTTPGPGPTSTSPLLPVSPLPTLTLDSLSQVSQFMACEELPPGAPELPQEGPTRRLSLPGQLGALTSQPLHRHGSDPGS

Row | Structure (SMILES) | hERG current change (%, negative = inhibition) at 10uM
1 | O=[N+]([O-])c1cccnc1S(=O)(=O)c1ccccc1 | 15.9%
2 | COc1cccc(C(=O)C2CCCN(C(=O)c3ccccn3)C2)c1 (stereo not drawn) | 3.77%
3 | Cc1cc(C(=O)OCC(=O)Nc2cc(C(F)(F)F)ccc2N2CCOCC2)c(C)o1 | -0.421%
4 | COc1ccc(-c2cn(-c3ccc(Cl)cc3)c3[n+]2CCCCC3)cc1.[Br-] | -31.9%
5 | CCN(CC)C1CCN(C(=O)c2cc(COc3ccccc3SC)on2)C1 (stereo not drawn) | -68.4%
6 | Cc1cc(C(=O)CSc2nnc(-c3ccc(Cl)cc3)n2C)c(C)n1CC1CCCO1 (stereo not drawn) | 8.08%
7 | CCn1c(C)c(C(=O)O)c2cc(OC)ccc21 | 6.41%
8 | O=C1COc2ccc(C(=O)COC(=O)CNC(=O)c3ccccc3)cc2N1 | -4.81%
9 | CC(=O)Nc1cc2c(cc1C(=O)c1ccc(C)cc1)OCCO2 | 5.77%
10 | CC1CCCCN1C(=S)NC(=O)c1cc(Br)ccc1Cl (stereo not drawn) | 4.09%
11 | CCn1ncc(S(=O)(=O)N2CCN(c3cccc(OC)c3)CC2)c1C | 5.68%
12 | COc1ccc(C)cc1NC(=O)C(c1ccccc1)N1CCNC(=O)C1 (stereo not drawn) | -5.31%
13 | O=C(CN1C(=O)C2C3C=CC(C3)C2C1=O)N1CC=C(c2ccccc2)CC1 (stereo not drawn) | -10.1%
14 | COC(=O)C(=O)/C=C(\O)c1ccc(C)cc1 | -2.4%
15 | CNC(=O)[C@@]1(Cc2ccccc2)C=C[C@@H](C)N1C(C)=O | 5.07%
16 | CCN(CC)S(=O)(=O)c1ccc(N2CCOCC2)c(NC(=O)c2ccc(F)cc2)c1 | -72.3%
17 | O=C(CN1C(=O)NC2(CCCC2)C1=O)N1CCN(S(=O)(=O)c2cccc(C(F)(F)F)c2)CC1 | -5.43%
18 | CCC(C)(C)NC(=O)CN(Cc1ccccc1Cl)C(=O)CCC(=O)Nc1cc(C)ccn1 | -4.7%
19 | O=C(c1ccc2ccccc2n1)N1CCN(c2ccccc2Cl)CC1 | -64.8%
20 | Cc1cc(C)cc(NC(=S)N2CCC(N(C)CC3CCCO3)CC2)c1 (stereo not drawn) | -52%
21 | O=C(CNC(=O)C12CC3CC(CC(C3)C1)C2)N/N=C\c1ccco1 | 5.05%

Row | Structure (SMILES) | hERG current change (%, negative = inhibition) at 10uM
22 | C/C(=N/Nc1ccccc1[N+](=O)[O-])c1ccc([N+](=O)[O-])cc1 | 5.07%
23 | Cc1ccc(C(=O)Nc2ccc(Br)c(C(F)(F)F)c2)cc1 | 4.38%
24 | COc1ccc(CCNC(=O)CCc2nc3sc4c(c3c(=O)[nH]2)CCCC4)cc1 | 9.78%
25 | O=C(CCc1cccc(Cl)c1)NC1CCCN(Cc2ccccc2F)C1 (stereo not drawn) | -28.3%
26 | O=C(NCCCN1CCC(Cc2ccccc2)CC1)c1ccc2nc(N3CCOCC3)sc2c1 | -66.2%
27 | CCC(C)n1c(-c2cccc(S(=O)(=O)N(CC)CC)c2)n[nH]c1=S (stereo not drawn) | 26.6%
28 | CCOC(=O)CSc1nc2cc(C(=O)OC)ccc2c(=O)n1CCN1CCOCC1 | -38.4%
29 | Cc1c(Cl)cccc1NC(=O)Nc1ccccc1C(N)=O | 19%
30 | COc1cccc(NC(=O)CSc2nc3ccccc3c(=O)n2CCCC(=O)NCC2CCCO2)c1 (stereo not drawn) | -70.3%
31 | CC(C)(C)c1ccc(C(=O)NCCN2CCCC2)cc1.Cl | -6.48%
32 | CN(CCCCCCCCC(=O)/C=N/O)Cc1ccccc1.Cl | -58.4%
33 | COc1ccc(OC)c(CN2CCCCCC2)c1.O=C(O)C(=O)O | 15.7%
34 | COc1ccc(N2CCN(S(=O)(=O)CCNC(=O)c3ccco3)CC2)cc1 | -9.43%
35 | COCCN1CN=C(NS(=O)(=O)c2ccc(C)cc2)NC1 | 16.3%
36 | O=C(NCC1CC1)Nc1ccccc1 | 16.3%
37 | CCOC(=O)C1=C(C)NC(=O)NC1c1ccc(N(CC)CC)cc1 (stereo not drawn) | -6.39%
38 | CCOc1ncccc1C(=O)Nc1ccc(S(=O)(=O)Nc2nc(C)cc(C)n2)cc1 | 2.16%
39 | CCCN1CCN(CCCNC(=O)C2CCN(c3nnc(-n4cccc4)s3)CC2)CC1 | -14.4%
40 | Cc1cc(C)cc(NC(=S)N2CCN(S(=O)(=O)c3ccccc3)CC2)c1 | 0.86%
41 | Cc1ccc(-c2csc3nc(SCC(=O)N(C)C)n(Cc4ccccc4)c(=O)c23)cc1 | -26%
42 | COc1ccc(C(=O)N(c2ccc(C)cc2)C2C=CS(=O)(=O)C2)cc1OC (stereo not drawn) | 9.79%

Row | Structure (SMILES) | hERG current change (%, negative = inhibition) at 10uM
43 | CC(C)(C)c1cc(NC(=O)Nc2ccccc2OC(F)(F)F)no1 | 26.4%
44 | CCCN1CCC(NC(=O)c2cccc(Oc3ccccc3)c2)CC1 | -51.9%
45 | CC(C)CN1C=C2C(=O)C(C)(OC(=O)C3CCCC3)C(=O)C=C2C=C1c1ccsc1 (stereo not drawn) | -0.438%
46 | CN(C)CCNc1nc2sc3c(c2c(=O)n1-c1ccc(F)cc1)CCCCC3 | -33.3%
47 | CN(C)c1ccc(CN(C(=O)COc2ccc(F)cc2)C2CCS(=O)(=O)C2)cc1 (stereo not drawn) | -16.6%
48 | O=C(NNC(=O)C1CC=CCC1C(=O)O)c1cccs1 (stereo not drawn) | 16.2%
49 | CN(C)CC1CCCCC1OC(=O)c1ccc(Cl)cc1Cl.Cl (stereo not drawn) | -56.5%
50 | CN1CCN(C(=O)CN(C)S(=O)(=O)c2ccc(F)cc2)CC1 | 16.8%
51 | N=c1c(C(=O)NC2CCCCC2)cc2c(=O)n3ccccc3nc2n1Cc1cccnc1 | -73.3%
52 | Cc1oc2c(c1C(=O)N1CCOCC1)C(=O)c1ccccc1C2=O | 5.25%
53 | CC(C)C(=O)N1CCN(c2ccc(NC(=O)c3cccs3)cc2Cl)CC1 | -14.7%
54 | Cc1ccc(C(=S)N2CCN(Cc3ccccc3)CC2)cc1 | -42.9%
55 | O=C(Nc1cccc(-c2cccc(Cl)c2)c1)C1CCN(C2CCC2)CC1 | -73.7%
56 | CCN1CCN(C(=O)c2ccc(COc3cccc(Cl)c3)o2)CC1 | -23.7%
57 | Cc1[nH][nH]c(=O)c1C(c1ccc(-c2cccc(C(=O)O)c2)o1)c1c(C)[nH][nH]c1=O | 19.2%
58 | COc1ccc(C(CNC(=O)c2oc3ccc(F)cc3c2C)N2CCCCC2)cc1 (stereo not drawn) | -59.9%
59 | CN1CCN(c2ccc(C(=O)NC3CCCCC3)cc2[N+](=O)[O-])CC1 | -9.83%
60 | C/C(=N\NC(=O)c1cccc(S(=O)(=O)N2CCCC2)c1)c1ccncc1 | -1.9%
61 | Cc1nnc(NC(=O)CSc2nnc(C)n2Cc2ccccc2)s1 | 17.7%
62 | CC(=O)Nc1sc2c(c1C(=O)N1CCOCC1)CCCCC2 | 17.9%
63 | CCCC(=O)NC(=S)Nc1cccc(NC(=O)c2ccccc2)c1 | -1.54%

Row | Structure (SMILES) | hERG current change (%, negative = inhibition) at 10uM
64 | CCOC(=O)N1CCN(C(=O)CSCC(=O)Nc2nc(-c3ccc(-c4ccccc4)cc3)cs2)CC1 | -11.9%
65 | O=c1c2ccccc2[nH]c(=S)n1CCN1CCN(Cc2ccccc2)CC1 | -19.8%
66 | O=C(O)C1=C[C@H](c2coc3ccccc3c2=O)C[C@H](OCCCCO)O1 | 3.91%
67 | CC1=Nc2cc(C(=O)N3CCCC3)ccc2Sc2c(C)ccc(C)c21 | -19.5%
68 | CC1(/[N+]([O-])=C/c2ccccc2F)CCCCC1=O (stereo not drawn) | 25.2%
69 | NC(=O)Cn1c(=O)n(C2CCCCC2)c(=O)c2c3c(sc21)CCCCC3 | -6.3%
70 | COc1cccc(C(=O)Nc2c3c(nn2-c2ccc([N+](=O)[O-])cc2)CS(=O)(=O)C3)c1 | -53.8%
71 | COCCN1Cc2cccc(C(=O)NCc3cccnc3)c2C1=O | 3.96%
72 | CN1CCC(=O)N([C@H](CO)Cc2ccccc2)CC1 | 12%
73 | COc1ccc2nc(NC(=O)C3COc4ccccc4O3)sc2c1 (stereo not drawn) | 0.282%
74 | O=C(CN1CCN(S(=O)(=O)c2ccc(Cl)s2)CC1)N1CCOCC1 | 14.4%
75 | O=C(c1ccc2c3c(cccc13)C(=O)N(O)C2=O)N1CCCCC1 | 12.4%
76 | O=C(CN1CCC(C(=O)c2ccc(F)cc2)CC1)Nc1ccccc1 | -29.7%
77 | Cn1c(=O)[nH]c(=O)c2c1nc(SCC(=O)O)n2CCCc1ccccc1 | 3.89%
78 | Cc1ccc(S(=O)(=O)N(CC(=O)NCc2cccnc2)c2ccc(F)cc2)cc1 | -61.2%
79 | Cc1cc(C)n2nc(C(=O)OCCOc3cccc(Br)c3)nc2n1 | -21.6%
80 | Nc1nnnn1CC(=O)N/N=C/C=C/c1ccccc1 | 16.1%
81 | O=C(C1CCN(S(=O)(=O)c2cccnc2)CC1)N1CCN(c2ccc(Cl)cc2)CC1 | -56.2%
82 | CSc1nc2c(ccc3ccccc32)o1 | 12.9%
83 | O=C(Nc1ccc(CN2CCOCC2)cc1)c1cc2ccccc2o1 | -50.2%
84 | COc1ccc(NC(=O)Cn2nnc(C(=O)Nc3ccc(F)c(Cl)c3)c2N)cc1 | 25.9%
